According to PubChem BioAssay (Tox21):
Records with an inconclusive call do not appear. Activity calls are given as the source filed them. The call rests on the fitted dose curve; in most records, active means well fitted activation curve with a large enough effect in the repeat runs; inconclusive means weak or mixed curves; inactive means no such curve, though single readings can be large or run the other way.

Assay: qHTS assay for small molecules that induce genotoxicity in human embryonic kidney cells expressing luciferase-tagged ATAD5 (AID 651632); further: nearly all actives have a fitted effect of over 15% in size
Settings: HEK293T ATAD5-luciferase induction, 16 h; series mostly up to 83.3 µM
From the text: U.S. Tox21 Program National Center for Advancing Translational Sciences [NCATS] NIH Chemical Genomics Center [NCGC] U.S. Environmental Protection Agency [EPA] National Institutes of Environmental Health Sciences [NIEHS] National Toxicology Program [NTP] U.S. Food and Drug Administration [FDA] Tox21 Assay Overview: As cancer cells divide rapidly and during every cell division they need to duplicate their genome by DNA replication. The failure to do so results in the cancer cell death. Based on this concept, many chemotherapeutic agents were developed but have limitations such as low efficacy and severe side effects etc. A new cell based assay was developed to find the compounds that effectively block DNA replication either by directly damaging DNA or by inhibiting other cellular mechanisms. Enhanced Level of Genome Instability Gene 1 (ELG1; human ATAD5) protein levels increase in response to various types of DNA damage. Using a luciferase reporter-gene tagged with ATAD5, a cell-based assay [developed by Kyungjae Myung, NHGRI, NIH] was used to measure the induction of ATAD5 in human embryonic kidney cells (HEK293T). So, increase in luciferase activity can be used to identify the compounds that cause genetic stress.
Tox21 Assay Protocol Summary: For genotoxicity screening, 2,000 cells in 5 uL/well were dispensed into white, solid-bottom 1536-well plates using a Multidrop Combi (Thermo Scientific) dispenser. Following transfer of 23 nL compound or DMSO vehicle by a pin tool, the plates were incubated 16 hr at 37C and 5% CO2. 5 ul Amplite (AAT Bioquest, Inc.) was then added to each plate and following 30 min incubation at room temperature, luciferase activity was quantified on a ViewLux CCD-based plate reader.

Structure (SMILES)	outcome
Cc1cccc(NC(=S)N(C)C)c1	inactive
CCCCOC(=O)[C@@H](C)Oc1ccc(Oc2ccc(C(F)(F)F)cn2)cc1	inactive
CCNC(=O)/C=C/c1cccc(Br)c1	inactive
CN[C@@H]1[C@@H](O)[C@@H](O[C@@H]2[C@H](O)[C@H](O[C@H]3OC(CN)=CC[C@H]3N)[C@@H](N)C[C@H]2N)OCC1(C)O (stereo not given in full)	inactive
CNCc1ccccc1	inactive
O=C1NC2NC(=O)NC2N1 (stereo not given)	inactive
CC(C)(c1ccc(Oc2ccc3c(c2)C(=O)OC3=O)cc1)c1ccc(Oc2ccc3c(c2)C(=O)OC3=O)cc1	inactive
CC(C)c1ccccc1O	inactive
CCOc1ccc(NC(=O)OC(C)C)cc1OCC	inactive
CCCCCCCCCOCC1CO1 (stereo not given)	inactive
CCNC(=O)NCCCOc1cccc(CN2CCCCC2)c1	inactive
Cc1cccc(C(=O)O)c1[N+](=O)[O-]	inactive
Cc1ccccc1OCC1CO1 (stereo not given)	inactive
CCC(C)(C)C1CCC(=O)CC1	inactive
CC1=CC[C@H](CC=O)C1(C)C	inactive
Cc1nc(C)nc(N2C[C@@H](C)N(c3ccnc([C@@H](C)O)n3)[C@@H](C)C2)n1	inactive
CCC(=O)OCCC(C)CCC=C(C)C (stereo not given)	inactive
COc1cc([N+](=O)[O-])ccc1N	inactive
COc1ccc(/C=N/NC(=O)c2ccncc2)cc1OC	inactive
O=C1OC(=O)c2cc(Oc3ccc4c(c3)C(=O)OC4=O)ccc21	inactive

Structure (SMILES)	outcome
C1=CCC(c2ccccc2)CC1 (stereo not given)	inactive
C=CCOC(=O)c1ccc(C(=O)OCC=C)c(C(=O)OCC=C)c1	inactive
CCN(Cc1cccc(S(=O)(=O)O)c1)c1ccccc1	inactive
NS(=O)(=O)c1ccccc1OC(F)(F)F	inactive
CCS(=O)(=O)CCn1c([N+](=O)[O-])cnc1C	inactive
CC(C)CCCC(C)CC=O (stereo not given)	inactive
CC(C)SCc1ccco1	inactive
CC(C)CCCCCCOC(=O)C1CCCCC1C(=O)OCCCCCCC(C)C (stereo not given)	inactive
CCCCC(=O)N(C)C	inactive
COC(OC)C(C)c1ccccc1 (stereo not given)	inactive
CCCCCCCCCCCCOC(C)=O	inactive
CCN(CCC#N)c1ccccc1	inactive
NC(=O)C1(N2CCCCC2)CCN(CCCC(=O)c2ccc(F)cc2)CC1	inactive
F[Si-2](F)(F)(F)(F)F	inactive
CCC1COC(=O)O1 (stereo not given)	inactive
CC(=O)Nc1ccc(C)cc1	inactive
CN[C@@H]1[C@H](O)[C@H](NC)[C@H]2O[C@@]3(O)C(=O)C[C@@H](C)O[C@H]3O[C@@H]2[C@H]1O	inactive
Cc1ccc(S(=O)(=O)NC(=O)NC2CCCCCCC2)cc1	inactive
Cc1oc(=O)oc1CN1CCN(c2cc3c(cc2F)c(=O)c(C(=O)O)c2n3C(C)S2)CC1 (stereo not given)	inactive
CCCCOC(=O)C(=O)OCCCC	inactive
